Hits are enriched below; roughly 27% of the tested compounds scored in any of these assays.
CYP2C19 act – human CYP2C19 activators, primary screen, biochemical, luminescence | Cytochrome P450 2C19 (Homo sapiens), P33261 | recombinant CYP2C19, luciferin-H EGE luminescence; stronger effect = higher value; 0 = fully inhibited enzyme, 1 = untreated enzyme | activation factor at 5 µM | 96,000 tested, under 10 active;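 active means activation factor of at least 2 at 5 µM in the primary screen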;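 further: 0 = wells with 2.5 mM tranylcypromine and 1 = vehicle-only wells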
Target sequence (P33261 whole entry, looked up): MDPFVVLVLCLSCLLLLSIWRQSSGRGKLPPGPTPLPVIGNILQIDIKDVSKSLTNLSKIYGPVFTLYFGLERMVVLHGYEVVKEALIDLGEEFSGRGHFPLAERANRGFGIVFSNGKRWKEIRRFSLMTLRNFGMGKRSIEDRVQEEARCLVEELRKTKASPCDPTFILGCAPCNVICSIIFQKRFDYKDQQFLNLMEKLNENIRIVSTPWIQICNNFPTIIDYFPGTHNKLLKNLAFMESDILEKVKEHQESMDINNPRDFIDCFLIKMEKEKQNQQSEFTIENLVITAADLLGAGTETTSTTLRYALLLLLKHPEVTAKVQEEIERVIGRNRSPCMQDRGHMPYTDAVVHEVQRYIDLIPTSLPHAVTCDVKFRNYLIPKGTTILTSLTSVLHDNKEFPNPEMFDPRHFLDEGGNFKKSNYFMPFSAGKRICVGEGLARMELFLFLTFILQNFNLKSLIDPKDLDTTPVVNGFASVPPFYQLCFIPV
sEH activator – soluble epoxide hydrolase activators, primary screen, biochemical, human sEH; activation, % at 2 µM; AID 717, 2007; 0.04% of 91,000 active; Bifunctional epoxide hydrolase 2 (Homo sapiens), P34913; purified human sEH enzymatic activity, activator screen; in the data active means activation above about 37%
CYP2C19 inh – blockers of cytochrome P450 2C19 activity – biochemical, luminescence, ADME assay, primary screen. P33261. CYP2C19 Supersomes, luciferin-H EGE luminescence, 30 min. inhibition, % at 5 µM. 21% of 96,000 active. AID 778, 2007;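 active means CYP2C19 inhibition above a set limit at 5 µM in the primary screen, cut at about 50% in these data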;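 further: plate controls were negative control wells for no effect and 2.5 mM tranylcypromine positive control for full effect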
sEH inhibitor – soluble epoxide hydrolase inhibitors, primary screen, biochemical, human sEH; Bifunctional epoxide hydrolase 2 (Homo sapiens), P34913; recombinant human sEH enzymatic activity assay; inhibition, % at 2 µM; 0.34% of 91,000 active; AID 707, 2007; in the data active means inhibition above about 80%
CYP2C9 inh – blockers of cytochrome P450 2C9 activity – biochemical, luminescence, ADME assay, primary screen; P11712; CYP2C9 Supersomes, luciferin-H conversion; inhibition, % at 5 µM; 20% of 96,000 active;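 active means blocking of liver enzyme CYP2C9 beyond about 50% at 5 µM, limit read from the data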
CYP2C9 act – human CYP2C9 activators, primary screen, biochemical, luminescence; recombinant CYP2C9, luciferin-H conversion; stronger effect = higher value; factor 1 = untreated enzyme, 0 = blocked; Cytochrome P450 2C9 (Homo sapiens), P11712; activation factor at 5 µM; 1.4% of 96,000 active;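 active means activation factor of 2 or more for CYP2C9 at a 5 µM dose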;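 further: 0 = sulfaphenazole-blocked wells and 1 = vehicle-only wells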
* = called active by the depositor; . = no result given.

SMILES	CYP2C19 act	sEH activator	CYP2C19 inh	sEH inhibitor	CYP2C9 inh	CYP2C9 act
CCCCOc1ccccc1NC(=O)c1ccc(=O)[nH]c1	1.1	22	-7	-24	-9	1.1
Cn1cc(SCC(=O)Nc2nccs2)c2ccccc21	0.4	.	64*	.	24	0.8
CCc1ccc(OCC(=O)Nc2ccc(S(=O)(=O)N3CCCC3)cc2)c(Br)c1	1.2	-54	-19	54	-19	1.2
CCN(CC)S(=O)(=O)c1ccc(NC(=O)CSc2nnc(-c3cccc(OC)c3)n2C)cc1	0.8	-38	23	38	52*	0.5
CCOC(=O)C1=C(CSc2nc(-c3ccccc3)ccc2C#N)OC(N)=C(C#N)C1c1ccccc1 (stereo not drawn)	0.4	4	59*	-6	92*	0.1
COc1ccccc1C1(CC(=O)Nc2nccs2)CCOC(C(C)C)C1 (stereo not drawn)	0.1	6	92*	-4	67*	0.3
Cc1cc(=O)[nH]c(Nc2c(C)n(C)n(-c3ccccc3)c2=O)n1	1.2	11	-15	-10	-14	1.1
CCn1c(SCC(=O)N2CCCc3ccccc32)nnc1-c1ccco1	0.3	.	71*	.	-7	1.1
N#CC1=C(N)C(C#N)(C#N)C(c2cccnc2)C2CC(c3ccccc3)CC=C12 (stereo not drawn)	0.8	4	20	-4	64*	0.4
O=C(Cn1cncn1)NCc1cccc2ccccc12	0.6	9	37	-12	3	1
CCCC(=O)NC(=S)Nc1cccc(Cl)c1N1CCCCC1	0.3	3	69*	-3	93*	0.1
N#Cc1ccc(-n2c(-c3ccccc3)nnc2-c2ccccc2)cc1C#N	.	6	.	-5	.	.
COc1ccc(S(=O)(=O)N2CCC(C(=O)N3CCc4ccccc4C3)CC2)cc1Cl	0.1	16	92*	-16	28	0.7
O=C(Nc1ccc(O)cc1)C1CC=CCC1 (stereo not drawn)	1	-11	-1	10	6	0.9
Cc1cc2c3c(c1)C(C)(c1ccccc1)CC(C)(C)N3C(=O)C21C(C#N)=C(N)OC2=C1C(=O)CC(C)(C)C2 (stereo not drawn)	1	3	5	-4	59*	0.4
O=C(NCCc1ccc(Cl)cc1)C1CCN(S(=O)(=O)N2CCCCC2)CC1	0.7	.	31	.	51*	0.5
O=C(NC1CCCCC1)C(c1ccc(Cl)cc1)N(C(=O)c1cnccn1)c1ccc2c(c1)OCO2 (stereo not drawn)	0.9	14	15	-12	1	1
O=[N+]([O-])c1ccc2c(c1)oc1ccccc12	0.8	5	21	-6	7	0.9
CC(C)CCNC(=O)CN(C(=O)CCC(=O)Nc1ccccn1)c1ccc2c(c1)OCCO2	.	18	.	-12	.	.
COCc1[nH]nc2c1C(c1ccsc1)C(C#N)=C(N)O2 (stereo not drawn)	1	.	4	.	-8	1.1
CC(C)C(c1nnnn1Cc1ccccc1)N1CCN(Cc2ccco2)CC1 (stereo not drawn)	0.9	-2	9	4	20	0.8
Cc1ccn2c(-c3csc(NCc4ccccc4)n3)c(C)nc2c1	.	-16	.	18	.	.
O=C(C1CC1)N1CCC(C(O)(c2ccccc2)c2ccccc2)CC1	0.1	8	90*	-9	61*	0.4
Cc1nc2ccccc2c(=O)n1NC(=O)c1ccccc1Cl	1	1	-2	-2	44	0.6
NC(=O)c1ccsc1NC(=O)c1ccc(S(=O)(=O)N2CCCCC2)cc1	0.6	6	38	-2	60*	0.4
SMILES	CYP2C19 act	sEH activator	CYP2C19 inh	sEH inhibitor	CYP2C9 inh	CYP2C9 act
O=S(=O)(c1ccc(Br)s1)N1CCc2ccccc2C1	.	-2	.	1	.	.
Cn1c(=O)c2[nH]c(CN(Cc3ccccc3)Cc3ccccc3)nc2n(C)c1=O	0.9	-5	6	5	81*	0.2
COc1ccc(NC(=O)Cn2nc(C(F)(F)F)c3c2CCCC3)cc1OC	.	-23	.	23	.	.
CCOC(=O)N1CCN(C(=O)c2cc3c(s2)-c2ccccc2OC3)CC1	0.6	3	43	-1	54*	0.5
CCOC(=O)COc1ccc2c(c1)c(C(=O)OCC)c(C)n2CC	0.2	4	80*	-5	40	0.6
O=C(O/N=C\c1ccc(N2CCCCC2)c([N+](=O)[O-])c1)c1cccc(C(F)(F)F)c1	0.8	0	19	-2	4	1
Cc1cc2oc(=O)cc(CSc3nc(N)cc(N)n3)c2cc1C(C)C	1	0	0	-3	77*	0.2
O=C(c1ccc(COc2c(F)c(F)cc(F)c2F)o1)N1CCN(c2ccccc2)CC1	.	-7	.	6	.	.
CCS(=O)(=O)N1CCN(Cc2ccncc2)CC1	0.8	3	24	-3	27	0.7
Cc1ccc(Nc2ccccc2)cc1	.	26	.	-25	.	.
COc1cccc(-c2nc(N3CCCCC3C)c3ccccc3n2)c1O (stereo not drawn)	0.8	4	24	-5	84*	0.2
COC(=O)c1c(NC(=O)CN2CCN(Cc3ccc4c(c3)OCO4)CC2)sc(C)c1C	0.5	.	50*	.	71*	0.3
COc1cc(CN(C)CCc2ccccc2)ccc1OCc1ccccc1	0.9	10	14	-9	12	0.9
Cc1ccc2c(c1)c1c3n2CCCN(Cc2ccccc2)C3CCC1 (stereo not drawn)	0.4	-5	61*	6	32	0.7
Cc1ccc(C(=O)Nc2ccccc2N2CCN(C(=O)C(C)C)CC2)cc1	0.8	4	23	-2	42	0.6
Cc1ccc(NC(=O)COc2ccccc2CNC(C)(C)CC(C)(C)C)cc1	0.5	-2	46	1	6	0.9
Cc1cc2oc(=O)cc(CN3CCCCC3)c2cc1C(C)C	0.9	2	7	-1	32	0.7
COC(=O)N1CCN(S(=O)(=O)c2ccc(F)cc2)CC1	.	-7	.	7	.	.
C=CCNC(=O)c1onc(CSc2cccc(C)c2)c1C(=O)O	0.9	2	12	3	65*	0.3
COc1cccc(N2CCN(Cc3cccnc3)CC2)c1	0.3	.	67*	.	-13	1.1
c1ccc(-c2csc3ncnc(NCCCN4CCOCC4)c23)cc1	.	-2	.	4	.	.
NNC(=O)CCc1c[nH]c2ccccc12	.	-8	.	8	.	.
O=C(c1ccc2c(=O)n3c(nc2c1)CCCCC3)N1CCN(C(c2ccccc2)c2ccccc2)CC1	0.5	-10	53*	11	62*	0.4
CCn1c(COc2ccc(C)cc2)nnc1SCc1nc2ccccc2[nH]1	0.7	-13	29	14	45	0.6
